Compound activity as filed in PubChem.
Sampled rows, rich in hits. Any-hit rate of the full collection: about 1.1%.
MOR-DOR ag = agonists of OPRM1-OPRD1 heterodimerization, primary screen, cell-based, luminescence; Mu-type opioid receptor (Homo sapiens) + Delta-type opioid receptor (Homo sapiens), …; cells; activation, % at 9.3 µM; hit rate 0.3% among 340,000; AID 504326, 2011; in the data active = activation above about 18%
Target sequence (P35372 whole entry, looked up): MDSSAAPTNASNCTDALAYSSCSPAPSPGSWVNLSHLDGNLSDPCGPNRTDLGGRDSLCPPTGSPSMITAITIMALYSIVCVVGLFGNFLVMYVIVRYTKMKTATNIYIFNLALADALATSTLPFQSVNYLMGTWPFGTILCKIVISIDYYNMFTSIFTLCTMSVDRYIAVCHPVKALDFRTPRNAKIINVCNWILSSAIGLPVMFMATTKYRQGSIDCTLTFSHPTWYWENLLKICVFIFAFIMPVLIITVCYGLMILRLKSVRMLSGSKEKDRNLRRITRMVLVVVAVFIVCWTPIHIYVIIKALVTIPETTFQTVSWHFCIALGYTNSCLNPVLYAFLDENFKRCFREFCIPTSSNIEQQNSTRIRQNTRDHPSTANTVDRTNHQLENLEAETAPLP
Target sequence (P41143 whole entry, looked up): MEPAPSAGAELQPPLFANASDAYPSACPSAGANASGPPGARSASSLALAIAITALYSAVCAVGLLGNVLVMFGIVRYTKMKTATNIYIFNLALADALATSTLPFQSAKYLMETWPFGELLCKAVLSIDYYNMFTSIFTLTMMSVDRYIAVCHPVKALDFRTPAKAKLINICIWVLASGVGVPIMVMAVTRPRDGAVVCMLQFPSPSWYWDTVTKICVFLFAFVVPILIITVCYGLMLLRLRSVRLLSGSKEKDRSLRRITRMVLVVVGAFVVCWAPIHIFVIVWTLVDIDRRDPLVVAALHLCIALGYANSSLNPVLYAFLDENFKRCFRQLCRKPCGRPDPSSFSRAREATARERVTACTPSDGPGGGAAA
HTR5A ag ctr = HTR5A agonists in luminescence cell assay, primary screen, counter-screen for OPRM1-OPRD1 heterodimer agonist project, full-deck HTS | 5-hydroxytryptamine receptor 5A (Homo sapiens), P47898 | cell-based | activation, % at 9.3 µM | hit rate 0.61% among 340,000 | AID 504692, 2011; in the data active = activation mostly above about 9.5%, no sharp cut-off; inactive = mostly below about 7.6%
HTR5A inv ag = HTR5A inverse agonists in luminescence cell assay, primary screen, counter-screen for OPRM1-OPRD1 heterodimer inverse agonist project, full-deck HTS; inhibition, % at 9.3 µM; HTR5A cell line, inverse agonism; AID 504634, 2011; hit rate 0.083% among 340,000; in the data active = inhibition mostly above about 23%, no sharp cut-off; inactive = mostly below about 18%
OPRM1-OPRD1 inv = inverse agonists of MOR-DOR heterodimerization, primary screen, cell-based, luminescence; Mu-type opioid receptor (Homo sapiens) + Delta-type opioid receptor (Homo sapiens), …; cell-based MOR-DOR heterodimer luminescence, inverse agonism; inhibition, % at 9.3 µM; hit rate 0.21% among 340,000; in the data active = inhibition above about 22%, passing the limit was not always enough
MOR-DOR inv conf = inverse agonists of MOR-DOR heterodimerization, confirmation, cell-based, luminescence; shares compounds with OPRM1-OPRD1 inv; cells expressing OPRM1/OPRD1 heterodimer; inhibition, % at 9.3 µM; hit rate 20% among 580; in the data active = inhibition above about 32%
HTR5A inv count = HTR5A inverse agonists, counter-screen for OPRM1-OPRD1 inverse agonist project, cell-based, luminescence | shares compounds with OPRM1-OPRD1 inv | HTR5A-expressing cells, inverse agonism | inhibition, % at 9.3 µM | 580 tested, under 10 active | AID 504914, 2011; call rule not given here
Hits are given with their value; – = inactive; · = no result given.

SMILES | MOR-DOR ag | HTR5A ag ctr | HTR5A inv ag | OPRM1-OPRD1 inv | MOR-DOR inv conf | HTR5A inv count
COc1ccc2c(c1)C(=O)C(=O)N2 | – | – | 31 | 63 | – | –
CNS(=O)(=O)c1cccc(C(=O)OCC(=O)c2cc3ccccc3o2)c1 | – | – | 37 | 77 | – | –
CC1CCCC(N2CCN(C(=O)c3ccc([N+](=O)[O-])cc3)CC2)C1 (stereo not drawn) | – | – | – | – | · | ·
Cc1noc(C)c1CSc1nnc(-c2cccnc2)n1C1CCCCC1C (stereo not drawn) | – | – | – | – | · | ·
CCOC(=O)c1ccccc1Nc1cn(C(C)=O)c2ccccc12 | – | – | – | – | · | ·
COc1ccc(/C=C(\NC(=O)c2ccc(C)cc2)C(=O)NCCCn2ccnc2)cc1OC | – | – | – | – | · | ·
O=C(CCOc1ccccc1)OCC(=O)c1cc2ccccc2o1 | – | – | – | 37 | – | –
CSCCC1NC(=S)N(Cc2ccccc2)C1=O (stereo not drawn) | – | – | – | 42 | – | –
Cc1ccc(C(=O)COC(=O)CCC(=O)Nc2cccc(Cl)c2)cc1[N+](=O)[O-] | – | – | – | 52 | 32 | –
CCN=c1scc(-c2cccs2)n1/N=C/c1cc(OC)ccc1O | – | – | – | – | · | ·
CCOC(=O)N/N=C/c1cn(Cc2ccc(Cl)cc2)c2ccccc12 | – | – | – | – | · | ·
O=C1N=c2ccccc2=C1c1c(O)n(-c2cccc(F)c2)[nH]c1=O | – | – | – | 36 | – | –
CCOCCCNC(=O)/C(C#N)=C/c1cc(OC)c(O)c([N+](=O)[O-])c1 | – | – | – | 30 | – | –
CN(C)c1nc(=NCc2ccco2)ss1 | – | – | – | 66 | – | –
CCN(CC(=O)NC(=O)NC1CCCC1)Cc1ccccc1 | – | – | – | – | · | ·
COCCn1c(N)c(C(=O)NCC2CCCO2)c2nc3ccccc3nc21 (stereo not drawn) | – | – | – | – | · | ·
O=C(CCc1ccccc1)OCC(=O)c1cccc([N+](=O)[O-])c1 | – | – | – | 54 | 31 | –
Cc1ccc(C(=O)COC(=O)CCC(=O)NC2CCCCC2)cc1[N+](=O)[O-] | – | – | – | 47 | 35 | –
CCC(=O)OCCNc1cc(Sc2nccn2C)c2nonc2c1[N+](=O)[O-] | – | – | – | 42 | – | –
O=C(CCN1C(=O)C2C3CC(C(Br)C3Br)C2C1=O)OCC(=O)c1cccc([N+](=O)[O-])c1 (stereo not drawn) | – | – | – | 21 | 38 | –
CC(C)[C@H](NC(=O)c1ccccc1)C(=O)OCC(=O)c1ccc(S(=O)(=O)N2CCCCC2)cc1 | – | – | – | 30 | – | –
COc1ccc2nc(NN=C(C)c3ccccn3)cc(C)c2c1 | – | – | – | 39 | – | –
CN(C)CCOc1ccc(-c2c(-c3ccsc3)sc3ccccc23)cc1 | – | – | – | – | · | ·
CC1CN(c2ccccc2)NC1=O (stereo not drawn) | – | – | – | 48 | – | –
O=C(COC(=O)c1ccc(Br)o1)c1ccc(S(=O)(=O)N2CCCCC2)cc1 | – | – | – | 65 | – | –
SMILES | MOR-DOR ag | HTR5A ag ctr | HTR5A inv ag | OPRM1-OPRD1 inv | MOR-DOR inv conf | HTR5A inv count
Cc1ccc(NC(=O)Cn2c(O)c(N=NC(N)=O)c3ccccc32)cc1 | – | – | – | – | · | ·
Cc1ccc(C(=O)OCC(=O)NC2CCCC(C)C2C)cc1S(=O)(=O)N1CCCCC1 (stereo not drawn) | – | – | – | – | · | ·
CN(C)CCCN(C(=O)c1ccc(S(=O)(=O)N(C)C)cc1)c1nc2cc3c(cc2s1)OCO3 | – | – | – | – | · | ·
COC(=O)c1[nH]c2ccc(C)cc2c1NC(=O)Nc1ccc(OC)cc1 | – | – | – | – | · | ·
CCOC(=O)c1cc2c(s1)-c1c(C)cccc1OC2 | – | – | – | – | · | ·
COCCn1c(SCC(=O)NCc2ccccc2)nc2ccccc21 | – | – | – | – | · | ·
COc1ccccc1C(=O)NC(CCSC)C(=O)NCc1ccccn1 (stereo not drawn) | – | – | – | – | · | ·
O=C1/C(=C/c2ccccc2)Nc2ccccc21 | – | – | – | 36 | – | –
O=C(Cc1ccccc1)NNc1ccc2ccccc2c1 | – | – | – | 33 | – | –
COc1ccc(NC(=O)CNCc2ccc(Cl)cc2)cc1S(=O)(=O)N1CCOCC1 | – | – | – | – | · | ·
CC1CCCCC12NC(=O)N(CC(=O)Nc1cccc(S(=O)(=O)N3CCCCC3)c1)C2=O (stereo not drawn) | – | – | – | – | · | ·
CCC(C)(C)C(=O)Nc1ncc(S(=O)(=O)c2ccc([N+](=O)[O-])cc2)s1 | – | – | – | – | · | ·
O=C(NCC(=O)N1CCN(C/C=C/c2ccccc2)CC1)c1ccc(OC(F)F)cc1 | – | – | – | – | · | ·
CCCn1c2ccccc2c2nnc(SCC(=O)Nc3ncccn3)nc21 | – | – | – | 32 | – | –
CCCn1ncc(CN2CCC(n3nccc3NC(=O)c3ccccc3OC)CC2)c1C | – | – | – | – | · | ·
Cc1nn(CCC(=O)NNC(=S)Nc2ccccc2)c(C)c1Br | – | – | – | 30 | – | –
CC(=O)NC1C(=O)Nc2c1cccc2C(F)(F)F (stereo not drawn) | – | – | – | 30 | – | –
Cc1ccc(-n2cc(CNCCCn3cccn3)c(-c3cccc(C)c3)n2)cc1 | – | – | – | – | · | ·
S=C1NCCc2ccccc2C1c1ccccc1Cl (stereo not drawn) | – | – | – | 44 | – | –
O=C(COc1ccccc1)OCC(=O)c1ccc(S(=O)(=O)N2CCCCC2)cc1 | – | – | – | 80 | – | –
Cc1ccc2c(c1)C(=O)C(=O)N2CC(=O)Nc1ccc(N2CCOCC2)cc1 | – | – | – | 32 | 37 | –
Cc1ccc(NC(=O)c2cc(S(=O)(=O)N3CCCCC3)c[nH]2)cc1F | – | – | – | – | · | ·
Cc1c(C=C(C#N)c2ccc([N+](=O)[O-])cc2)c(=O)n(-c2ccccc2)n1C | – | – | – | – | · | ·
CC(=O)Nc1cccc(NS(=O)(=O)c2cc3c4c(c2)CCN4C(=O)CC3)c1 | – | – | – | – | · | ·
